Screens from PubChem BioAssay.
This is a sample that favours compounds with a hit; in the whole collection about 2.1% have one here.
aSyn yeast inh: inhibitors of alpha-synuclein toxicity in yeast; Yeast expressing alpha-synuclein, growth rescue, BacTiter-Glo, 24 h; Potency, µM (highest dose often 46.1 µM), for the others: at the top dose growth rescue (activation), most hits filed as activators; actives 0.14% (n = 370,000); AID 652106; note: % of control where 0% means no effect; nearly all actives have a fitted effect of over 65% in size
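Rescue of yeast growth: cells expressing toxic alpha-synuclein, induced in galactose at OD600 0.02, incubated with compound 24 h at 30 C. ATP luminescence quantified growth; inhibitors of toxicity appear as activators.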
FUS yeast rescue: FUS proteinopathy suppression in yeast; Potency, µM (highest dose often 76.6 µM), usual class: activators; S. cerevisiae FUS-expressing, growth rescue, OD600, 24 h; actives 0.24% (n = 390,000);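 note: plate controls were DMSO vehicle for no effect and reference control for full effect; nearly all actives have a fitted effect of over 55% in size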
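Toxicity suppression screen in FUS-yeast. Cells induced with 2% galactose, starting OD 0.005, treated 24hr at 30C with compounds at multiple final concentrations; growth by OD600.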
Abeta rescue: compounds reversing amyloid beta toxicity in yeast; yeast expressing A-beta42, growth rescue, OD600, 48 h; response scale: 0% DMSO, 100% iron-clioquinol control; Potency, µM (highest dose often 46.1 µM), actives largely listed as activators; actives 0.063% (n = 410,000); AID 1347071; note: nearly all actives have a fitted effect of over 55% in size
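Yeast growth medium received pinned compounds, then yeast cells expressing toxic A-beta were added; plates incubated at 30 C for 48 hr. Growth read as absorbance at 600 nm, normalized to DMSO and equimolar FeCl3 plus clioquinol controls.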
TDP43 rescue: TDP-43 toxicity inhibition in yeast; TDP-43 expressing yeast growth rescue, BacTiter-Glo, 24 h; Potency, µM (series often up to 46.1 µM), for inactives: top-dose growth rescue (activation), actives largely listed as activators; actives 1.8% (n = 410,000); AID 652104; note: % of control where 0% means no effect; nearly all actives have a fitted effect of over 50% in size
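Yeast expressing TDP-43 (pregrown in raffinose, seeded at OD600=0.02 in galactose medium) exposed to compounds 24 hr at 30 deg C. Growth read by BacTiter-Glo luminescence; rescue of toxicity appears as increased signal.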
* = called active by the depositor; i = inactive; ? = inconclusive; · = not tested or not shown; [ ] = another dose, or the depositor's remark. Calls come from the whole dose curve; as a rule, active = well fitted curve in the direction sought with a large enough effect; inconclusive = small, poorly fitted or top-dose-only effect, or another doubt; inactive = no such curve, though single readings can be large; an effect the other way counts as inactive or inconclusive. Potency is the fitted concentration of half-maximal effect.

SMILES	aSyn yeast inh	FUS yeast rescue	Abeta rescue	TDP43 rescue
Cc1ccc(C2(c3ccc(C)cc3)NC(=O)N(CC(N)=O)C2=O)cc1	5%	i	i	-9%
CCOC(=S)SCC(=O)Nc1nccs1	-8%	i	i	22µM*
CCC1Nc2ncnc(N3CCc4ccccc4C3)c2N(Cc2ccc(Br)cc2)C1=O (stereo unspecified)	?	?	i	35µM*
CC1(C(=O)Nc2ccccc2F)CCN1C(=O)Cc1cc(F)ccc1F (stereo unspecified)	7%	i	i	7.1µM*
O=C(CCNS(=O)(=O)c1ccc(Br)s1)N1CCN(c2ccccc2)CC1	?	i	i	18µM*
O=C(CSc1nccn1-c1cccc(Cl)c1)Nc1ccc2c(c1)OCO2	·	i	i	18µM*
c1cncc(-c2ccc3[nH]ccc3c2)c1	1%	i	i	10%
COc1ccc(-c2[nH]c(-c3ccc4c(c3)OCO4)nc2-c2ccccc2)cc1	-18%	?	i	16µM*
O=C(NCCc1csc(-c2ccc(F)cc2)n1)c1cccs1	·	i	i	11µM*
O=C(Nc1nncs1)C1COc2ccccc2O1 (stereo unspecified)	-2%	i	i	-13%
N#Cc1ccncc1Sc1ccc(Cl)cc1	22%	i	i	18µM*
COC(=O)C1=C(C(=O)OC)[C@]2([C@H]3CC=CCN[C@@H](Cc4ccccc4)C(=O)N3Cc3ccccc3)C=C[C@H]1O2	2%	22µM*	i	-1%
Cn1ncc2c(Nc3ccc4ccccc4c3)ncnc21	-6%	i	i	10µM*
C=CCC[C@H](Cc1ccc(F)cc1)C(=O)OC[C@@H](C)NC(=O)[C@@H](CC=C)CC(=O)N[C@@H](CO)Cc1ccccc1	-3%	i	i	20%
S=C1NCN(Cc2ccco2)CN1CCc1ccccc1	3%	i	14µM*	?
O=C(COc1ccc(Cl)cc1)Nc1ccc2[nH]ncc2c1	-4%	i	i	2.8µM*
COC(=O)NC1c2ccccc2Oc2ccc(C)cc21 (stereo unspecified)	3%	i	i	13µM*
Cc1cccc(OCCSCc2nc3ccccc3[nH]2)c1	0%	i	i	6%
Cc1nn(C(=O)CNS(=O)(=O)c2ccccc2)c(C)c1Sc1ccc(Cl)cc1	-11%	·	i	16µM*
C/C(N)=C(/C#N)C(=O)CSc1nc2ccccc2c(=O)n1Cc1ccc(C)cc1	0%	i	i	3%[9.22 µM]
Cc1ccc(N=Nc2ccc(O)c3ncccc23)cc1C	?	i	i	28µM*
Cc1c(C(=O)O)cnc2cc(-c3ccc(Cl)cc3)nn12	-4%	i	i	3.5µM*
O=C(Nc1nc(-c2ccco2)cs1)c1ccccc1	-51%	i	i	13µM*
CC(=O)Cn1c(N2CCC(Cc3ccccc3)CC2)nc2c1c(=O)[nH]c(=O)n2C	-12%	i	i	-2%
O=C(Nc1nnc(-c2ccco2)s1)C1CCCCC1	-4%	i	i	-15%
SMILES	aSyn yeast inh	FUS yeast rescue	Abeta rescue	TDP43 rescue
COc1cccc(-c2cccc(-c3nc(C(=O)NCc4ccc(Oc5ccccc5)cc4)cc4c3[C@H](CCO)N(S(=O)C(C)(C)C)C4)c2)c1 (stereo partly specified)	-27%	?	i	?
CC(Sc1cnc2ccccc2n1)C(=O)O (stereo unspecified)	-2%	i	i	-4%
Cc1cccc(C(=O)NC(=S)N2CCc3ccccc3C2)c1	-2%	i	?	20µM*
O=C(C1COc2ccccc2O1)N1CCN(S(=O)(=O)c2cc(F)ccc2F)CC1 (stereo unspecified)	-2%[1.84 µM]	i	i	28µM*
CSc1ccc(C(=S)N2CCCCCC2)cc1	-3%	i	?	11µM*
O=C(c1ccc(Cl)c([N+](=O)[O-])c1)N1CCN(c2ccccn2)CC1	7%	·	i	5%
Cc1onc(-c2ccccc2)c1C(=O)N/N=C/c1cc(Br)c(O)c(Br)c1	0%	·	i	12%
CCCC1(c2ccccc2)NC(=O)N(CC(=O)c2[nH]c(C)c(C(=O)OCC)c2C)C1=O (stereo unspecified)	-3%	22µM*	i	12%
CN(Cc1c(F)cccc1Cl)c1nnnn1-c1ccccc1	11%	i	i	?
COc1cc(N2C(=O)c3ccccc3C2=O)c(Cl)cc1C(=O)OCC(=O)NCc1ccco1	-7%	16µM*	i	13%
O=C(CCO)c1ccc(O)cc1	1%	i	i	26%
CCc1ccc(-c2ccc3nnc(SC)n3n2)cc1	0%	i	·	16µM*
Cc1cc(OCCn2c(C3CC(=O)N(Cc4ccc(F)cc4)C3)nc3ccccc32)ccc1Cl (stereo unspecified)	·	i	i	4%
COC(=O)CSc1nc(SCc2ccc(C)cc2)nc2c1CCCC2	-15%	i	i	-10%
CCCCN1C(=O)C(O)(CC(=O)c2ccc(C)cc2C)c2cc(Br)ccc21 (stereo unspecified)	·	i	i	9%[9.22 µM]
Cn1nc(C(=O)N2CCN(c3cccc(Cl)c3)CC2)c2c1-c1ccccc1S(=O)(=O)C2	3%	?	i	22µM*
CCCc1c(C)c2cc(C)ccc2[nH]c1=O	0%	i	i	28%
CCN(CC)S(=O)(=O)c1ccc(Cl)c(NC(=O)COC(=O)c2ccc(O)cc2)c1	-2%	i	i	3%
O=C(Nc1ccc(F)cc1)c1ccccc1Oc1ccc(C(F)(F)F)cc1[N+](=O)[O-]	14µM*	·	i	22µM*
COC(=O)c1cc(NC(=O)Cn2ncc3c2-c2ccccc2OC3)cc(C(=O)OC)c1	·	i	i	-1%
Cc1ccc(N=Nc2ccc(O)c(/C=N\NC(=O)c3ccc(N)cc3)c2)cc1C	-1%	1.1µM*	i	-19%
COc1cccc(CNC(=O)c2c(C)nn(-c3ccc(F)cc3)c2-n2cccc2)c1	1%	i	i	?
O=C(Nc1ccccc1C(=O)N1CCOCC1)C1CC(=O)N(C2CCCC2)C1 (stereo unspecified)	1%	i	i	-17%
Cc1cc(C)nc(SCc2ccc(C(=O)NNC(=O)Nc3cccc(Cl)c3)cc2)n1	4%	?	?	1%
O=C(NNC(=O)c1ccccc1F)c1ccc(-c2ccccc2Cl)o1	0%	i	i	22µM*
O=C(NCc1ccccc1)N1CCOc2ccccc21	0%	i	i	19%
Brc1ccc2nc(C3CCCCC3)c(Cc3ccsc3)n2c1	-1%	i	i	?
